Measurements published in PubChem BioAssay AID1159580 (chemical genetic matrix, 2015).
Screen size: about 5,500 compounds; about 2,000 (36%) were called active. Another 18% or so got no clear call; they are omitted. This is one part of the list. Unmarked numbers belong to inactive results. No stated cut-off is given here; in the data, active means normalized growth mostly below about 0.91 (no sharp cut-off); inconclusive means no clear call, values can overlap the other calls; inactive means mostly above about 0.92.

Experiment: chemical genetic growth profiling, strain panel (AID 1159580);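 further: tested at 20 µM; growth read once vehicle control cultures reached saturation at 30 °C; 1 = growth at the plate median or of vehicle wells; lower values mean less growth of the strain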
Details: S. cerevisiae deletion strains, growth OD
[1] = locus YHR030C, strain SLT2, hits give low values
[2] = locus YHR079C, strain IRE1, hits give low values
[3] = locus YJL095W, strain BCK1, hits give low values
[4] = locus YJR066W, strain TOR1, hits give low values
[5] = locus YLR113W, strain HOG1, hits give low values
[6] = locus YNL183C, strain NPR1, hits give low values
[7] = locus YOR231W, strain MKK1, hits give low values
[8] = locus YPL256C, strain CLN2, hits give low values

O=C(CCCN1CCN(c2ccccn2)CC1)c1ccc(F)cc1
normalized growth (locus YAL021C, strain ccr4, hits give low values): 0.848 (active) | normalized growth (locus YAL026C, strain drs2, hits give low values): 0.0899 (active) | normalized growth (locus YAL030W, strain snc1, hits give low values): 0.989 | normalized growth (locus YBL061C, strain skt5, hits give low values): 0.968 | normalized growth (locus YBR009C, strain hhf1, hits give low values): 0.964 | normalized growth (locus YBR023C, strain chs3, hits give low values): 0.969 | normalized growth (locus YBR171W, strain sec66, hits give low values): 0.954 | normalized growth (locus YBR231C, strain swc5, hits give low values): 0.855 (active) | normalized growth (locus YBR279W, strain paf1, hits give low values): 0.93 (active) | normalized growth (locus YCL011C, strain gbp2, hits give low values): 0.971 | normalized growth (locus YCL016C, strain dcc1, hits give low values): 0.95 | normalized growth (locus YCL061C, strain MRC1, hits give low values): 0.993 | normalized growth (locus YCL069W, strain vba3, hits give low values): 0.977 | normalized growth (locus YCR088W, strain abp1, hits give low values): 0.992 | normalized growth (locus YDL005C, strain med2, hits give low values): 0.984 | normalized growth (locus YDL040C, strain nat1, hits give low values): 0.984 | normalized growth (locus YDR001C, strain nth1, hits give low values): 0.983 | normalized growth (locus YDR069C, strain doa4, hits give low values): 0.858 (active) | normalized growth (locus YDR137W, strain rgp1, hits give low values): 1 | normalized growth (locus YDR159W, strain sac3, hits give low values): 0.996 | normalized growth (locus YDR195W, strain ref2): 1.23 [resistant] (active) | normalized growth (locus YDR297W, strain sur2, hits give low values): 0.972 | normalized growth (locus YDR334W, strain swr1, hits give low values): 0.968 | normalized growth (locus YDR335W, strain msn5, hits give low values): 0.948 | normalized growth (locus YDR392W, strain spt3, hits give low values): 0.606 (active) | normalized growth (locus YEL003W, strain gim4, hits give low values): 0.933 | normalized growth (locus YEL037C, strain rad23, hits give low values): 0.971 | normalized growth (locus YEL061C, strain CIN8 (second series), hits give low values): 0.976 | normalized growth (locus YER015W, strain faa2, hits give low values): 0.977 | normalized growth (locus YER016W, strain bim1, hits give low values): 0.981 | normalized growth (locus YER111C, strain swi4, hits give low values): 0.947 | normalized growth (locus YER155C, strain BEM2 (second series), hits give low values): 0.436 (active) | normalized growth (locus YFR010W, strain ubp6, hits give low values): 0.868 (active) | normalized growth (locus YGL167C, strain pmr1, hits give low values): 0.94 | normalized growth (locus YGL173C, strain kem1, hits give low values): 0.927 | normalized growth (locus YGL227W, strain vid30, hits give low values): 0.999 | normalized growth (locus YGL240W, strain doc1, hits give low values): 0.966 | normalized growth (locus YGL253W, strain hxk2, hits give low values): 0.946 | normalized growth (locus YHR013C, strain ard1, hits give low values): 0.746 (active) | normalized growth (locus YHR027C, strain rpn1, hits give low values): 0.974 | normalized growth [1]: 1.04 | normalized growth [2]: 1.04 | normalized growth (locus YHR142W, strain chs7, hits give low values): 0.87 (active) | normalized growth (locus YJL092W, strain hpr5, hits give low values): 0.984 | normalized growth (locus YJL095W, strain BCK1 (second series), hits give low values): 0.968 | normalized growth [3]: 0.982 | normalized growth (locus YJL115W, strain asf1, hits give low values): 0.973 | normalized growth (locus YJL129C, strain trk1, hits give low values): 0.811 (active) | normalized growth (locus YJL154C, strain vps35, hits give low values): 0.993 | normalized growth (locus YJL164C, strain tpk1, hits give low values): 0.932 | normalized growth (locus YJL166W, strain qcr8, hits give low values): 0.949 | normalized growth (locus YJL187C, strain SWE1, hits give low values): 0.967 | normalized growth [4]: 0.972 | normalized growth (locus YKL160W, strain elf1, hits give low values): 0.9 (active) | normalized growth (locus YKR026C, strain gcn3, hits give low values): 0.988 | normalized growth (locus YKR091W, strain srl3, hits give low values): 0.99 | normalized growth (locus YLL001W, strain dnm1, hits give low values): 0.975 | normalized growth (locus YLL026W, hits give low values): 0.987 | normalized growth (locus YLL041C, strain sdh2, hits give low values): 0.984 | normalized growth (locus YLR027C, strain aat2, hits give low values): 0.975 | normalized growth [5]: 1.01 | normalized growth (locus YLR221C, strain rsa3, hits give low values): 0.976 | normalized growth (locus YLR258W, strain gsy2, hits give low values): 0.987 | normalized growth (locus YLR262C, strain YPT6 (second series), hits give low values): 0.821 (active) | normalized growth (locus YLR320W, strain mms22, hits give low values): 0.57 (active) | normalized growth (locus YLR342W, strain FKS1, hits give low values): 0.981 | normalized growth (locus YLR357W, strain rsc2, hits give low values): 1.12 | normalized growth (locus YLR370C, strain arc18, hits give low values): 0.95 | normalized growth (locus YLR384C, strain iki3, hits give low values): 0.943 | normalized growth (locus YML120C, strain ndi1, hits give low values): 0.961 | normalized growth (locus YMR058W, strain fet3, hits give low values): 0.943 | normalized growth (locus YMR125W, strain sto1, hits give low values): 0.981 | normalized growth (locus YMR129W, hits give low values): 0.986 | normalized growth (locus YMR205C, strain PFK2, hits give low values): 0.894 | normalized growth (locus YMR231W, strain pep5, hits give low values): 0.973 | normalized growth (locus YNL071W, strain lat1, hits give low values): 0.781 (active) | normalized growth [6]: 0.977 | normalized growth (locus YNL209W, strain ssb2, hits give low values): 0.962 | normalized growth (locus YNL248C, strain rpa49, hits give low values): 0.876 (active) | normalized growth (locus YNL322C, strain KRE1 (second series), hits give low values): 1.02 | normalized growth (locus YNR049C, strain mso1, hits give low values): 0.986 | normalized growth (locus YOR001W, strain rrp6, hits give low values): 0.789 (active) | normalized growth (locus YOR070C, strain gyp1, hits give low values): 0.392 (active) | normalized growth (locus YOR080W, strain dia2, hits give low values): 0.998 | normalized growth (locus YOR083W, strain WHI5, hits give low values): 0.948 | normalized growth (locus YOR106W, strain vam3, hits give low values): 0.905 | normalized growth [7]: 1.04 | normalized growth (locus YOR265W, strain rbl2, hits give low values): 0.969 | normalized growth (locus YOR270C, strain vph1, hits give low values): 0.541 (active) | normalized growth (locus YOR290C, strain snf2, hits give low values): 0.894 | normalized growth (locus YPL051W, strain arl3, hits give low values): 0.905 (active) | normalized growth (locus YPL078C, strain atp4, hits give low values): 0.915 | normalized growth (locus YPL106C, strain sse1, hits give low values): 1.1 | normalized growth (locus YPL240C, strain hsp82, hits give low values): 0.985 | normalized growth [8]: 1.1

COc1ccccc1N1CCN(CCN(C(=O)c2ccc(F)cc2)c2ccccn2)CC1
normalized growth (locus YAL013W, strain DEP1, hits give low values): 0.995 | normalized growth (locus YAL040C, strain CLN3, hits give low values): 1.01 | normalized growth (locus YCL061C, strain MRC1 (second series), hits give low values): 1 | normalized growth (locus YDR150W, strain NUM1, hits give low values): 0.999 | normalized growth (locus YDR363W, strain ESC2, hits give low values): 1.02 | normalized growth (locus YER002W, strain NOP16, hits give low values): 1.01 | normalized growth (locus YGR078C, strain PAC10, hits give low values): 1.01 | normalized growth (locus YJR075W, strain HOC1, hits give low values): 1.01 | normalized growth (locus YMR307W, strain GAS1, hits give low values): 0.993 | normalized growth (locus YNL128W, strain TEP1, hits give low values): 1 | normalized growth (locus YNL153C, strain GIM3, hits give low values): 1.01 | normalized growth (locus YNL175C, strain NOP13, hits give low values): 1.01 | normalized growth (locus YNL197C, strain WHI3, hits give low values): 0.998 | normalized growth (locus YNL224C, strain SQS1, hits give low values): 1 | normalized growth (locus YOR083W, strain WHI5 (second series), hits give low values): 1.01 | normalized growth (locus YPL055C, strain LGE1, hits give low values): 1.01 | normalized growth (locus YPL241C, strain CIN2, hits give low values): 1

O=C(CCCN1CCC(O)(c2ccc(Br)cc2)CC1)c1ccc(F)cc1
normalized growth [1]: 0.959 | normalized growth [2]: 0.976 | normalized growth [3]: 0.962 | normalized growth [4]: 0.937 | normalized growth [5]: 1.02 | normalized growth [6]: 0.902 | normalized growth [7]: 0.981 | normalized growth [8]: 1.02

NC(=O)C1(N2CCCCC2)CCN(CCCC(=O)c2ccc(F)cc2)CC1
normalized growth [1]: 1.04 | normalized growth [2]: 1.02 | normalized growth [3]: 0.99 | normalized growth [4]: 0.968 | normalized growth [5]: 0.981 | normalized growth [6]: 0.959 | normalized growth [7]: 1.01 | normalized growth [8]: 0.988
